From the supplement of paper PMC7556523

system: Sporothrix schenckii ATCC 32286; assay: growth inhibition relative to untreated control; higher = more growth inhibition (more antifungal activity), active = 80 or more; extreme values may be limits of the assay; details: 1 µM; 48 h
Procedure, shortened: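 The reported figure is percent growth inhibition relative to untreated cells, from quadruplicate runs. Yeast-form cells of the reference isolates at 1 x 10^5 CFU/ml were exposed to library compounds at a final 1 μM for 48 h at 35°C in 5% CO2, and growth was assessed by microscopy and spectrophotometric readings.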

Growth inhibition, inactive:
FC(F)(F)c1nnc2ccc(Cl)nn12 14%
CCS(=O)(=O)N(Cc1ccco1)Cc1cc2ccc(C)cc2nc1O 2%
Nc1cccnc1Nc1ccc(Cl)cc1 0%
Cn1ccnc1CNCCS(=O)(=O)c1cccc(Nc2ccc(-c3cccc(F)c3)cn2)c1 0%
COc1ccc(C2=NN(C3CCCCCC3)C(=O)C2(C)C)cc1OCCCCOc1ccc(-c2nn[nH]n2)cc1 0%
FC(F)(F)c1cnc(Sc2nnc(-c3ccncc3)o2)c(Cl)c1 0%
Clc1ccc(CCNc2cc(-c3ccccc3)nc3ncnn23)cc1 18.2%
COc1ccccc1OCCCCn1c(C2CC2)nc2ccccc21 9.25%
O=C(NCc1ccoc1)N1CCN(Cc2ccc3c(c2)OCO3)CC1 6.25%
COc1cccc(-c2cc3c(Nc4cccnc4)nccc3[nH]2)c1 5%
O=C(C1CCN(c2cc(-n3cccc3)ncn2)CC1)N1CCc2ccccc2C1 10.2%
NS(=O)(=O)c1cncc(-c2ccc3nccc(-c4cn[nH]c4)c3n2)c1 2%
Brc1c(-c2ccc3c(c2)OCO3)nc2ncccn12 27.8%
c1ccc2c(c1)CN(CC1CC1)CC1(CCN(Cc3c[nH]c4cnccc34)CC1)O2 0%
O=C(NCc1cc(Cl)cc(Cl)c1)c1c(C(F)(F)F)nc2ccccn12 11.2%
C[C@H](c1ccc2c(c1)CCCC2)N(C)c1ncc2c(N)nc(N)nc2n1 0%
c1ccc(-c2[nH]c3ccccc3c2C(c2ccccn2)N2CCCC2)cc1 (stereo not drawn) 12.2%
Nc1ncnc2c1ncn2C[C@@H](O)[C@@H](O)C(=O)O 11.8%
FC(F)(F)c1ccc(N(c2cccnc2)C2CCN(c3ccc(C(F)(F)F)cn3)CC2)cc1 0%
Cc1cc(C)n(-c2ccc(NC(=O)C3CCN(Cc4cnc(C)s4)CC3)cc2)n1 1.25%
Nc1ncc(-c2ccc(C(F)(F)F)nc2)cc1-c1ccc(C(F)(F)F)nc1 11%
CCOc1ccc2cc(-c3nn(CC4CCN(C)CC4)c4ncnc(N)c34)ccc2c1 15.8%
Nc1ncnc2c1c(Cc1cccc3ccccc13)nn2CC1CCNCC1 0%
CC(C)n1nc(-c2cc3c(Cl)cccc3[nH]2)c2c(N)ncnc21 16.8%
O=C(NCCc1c[nH]c2ccccc12)c1cc2ccccc2oc1=O 4.5%
CCN(CC)CCCN1CCN(C(=O)c2cccc(-c3noc(C(F)(F)F)n3)c2)CC1 0%
Cc1ccc2[nH]c(C3CCCNC3)c(-c3ccncc3)c2c1 (stereo not drawn) 7.75%
CCc1ccccc1-n1c(C)cn2c3c(=O)n(C(C(=O)OC)C(C)C)c(=O)n(C)c3nc12 (stereo not drawn) 0%
CCc1c(C)nc(-n2nc(C)cc2NC(=O)c2ccccc2SC)[nH]c1=O 76.8%
CCN(CC)S(=O)(=O)c1ccc(C(=O)Nc2cc(C)nn2-c2nc(C)c(C)c(=O)[nH]2)cc1 0%
O=C(Nc1cccc(Cl)c1)c1cnc(N2CCN(c3ccncc3)CC2)c(Cl)c1 1.5%
Cc1cnc(N2CCN[C@@H](Cc3ccccc3)C2)nc1Oc1ccc(-n2ccnc2)cc1 6.5%
CN1CCN(S(=O)(=O)c2ccc(-c3ccc4c(Nc5ccc6nn[nH]c6c5)ccnc4c3)cc2)CC1 7.5%
CCCS(=O)(=O)N1CCC(CO)(Cc2ccccc2C(F)(F)F)CC1 0%
CCc1nc2ccccc2n1CC(O)COc1cc(C)ccc1Cl (stereo not drawn) 11%
CCN(CC)S(=O)(=O)c1ccc(Cl)c(C(=O)Nc2ccc3nc(C)sc3c2)c1 9.75%
Cc1nc(-c2ccccn2)nc(N(C)CCc2ccccc2)c1Cl 34.8%
Cc1[nH]c2cc(F)cc(F)c2c(=O)c1-c1ccc(Oc2ccc(OC(F)(F)F)cc2)cc1 9.5%
